# Results as given in publication PMC7862700, “An all-to-all approach to the identification of sequence-specific readers for epigenetic DNA modifications on cytosine”.
# Columns and labels:
# Assay in all cases: DAPPL (digital affinity profiling via proximity ligation, sequencing); 10 mM Tris-HCl pH 7.5, 50 mM NaCl, 1 mM DTT, 4% glycerol, room temperature, 30 min; GST-TFs on glutathione beads, 16-mer random dsDNA library, 0.1% formaldehyde crosslink after washing; high values mean tight binding
# [1] = target: T1, FEV (Homo sapiens, UniProt Q99581 1-238); conditions: protein: recombinant; tags: N-terminal GST; dsDNA, one strand shown
# T1 sequence: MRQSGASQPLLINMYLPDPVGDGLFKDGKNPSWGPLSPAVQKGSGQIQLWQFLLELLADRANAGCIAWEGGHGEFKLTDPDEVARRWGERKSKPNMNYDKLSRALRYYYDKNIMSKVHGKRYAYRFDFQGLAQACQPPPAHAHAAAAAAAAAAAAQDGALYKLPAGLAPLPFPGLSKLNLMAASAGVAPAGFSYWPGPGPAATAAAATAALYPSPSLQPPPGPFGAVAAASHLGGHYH
# How it was run: (§1)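 Sequencing on an Illumina NextSeq500 followed washing, crosslinking with 0.1% formaldehyde, proximity ligation (BsaI/T4 ligase, 1 h, 37 °C) and PCR amplification of pools that had been incubated for 30 min at room temperature with 200 nmole of a random double-stranded 16-mer DNA library in Tris/NaCl/DTT/glycerol buffer. Each pool held DNA-barcoded human transcription factors, expressed in yeast as GST fusions and captured on glutathione beads, plus a tag-only sample. Binding signal is a hexamer's read frequency for a factor divided by its frequency in the tag-only sample.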
# [2] = target: ETV5 (Homo sapiens, UniProt P41161 1-510); conditions: protein: recombinant; tags: N-terminal GST; dsDNA, one strand shown
# How it was run: as §1
# [3] = target: HSF1 (Homo sapiens, UniProt Q00613 1-529); conditions: protein: recombinant; tags: N-terminal GST; chain copies: 3; dsDNA, one strand shown
# How it was run: as §1
# [4] = target: T2, SPIC (Homo sapiens, UniProt Q8N5J4 1-248); conditions: protein: recombinant; tags: N-terminal GST; dsDNA, one strand shown
# T2 sequence: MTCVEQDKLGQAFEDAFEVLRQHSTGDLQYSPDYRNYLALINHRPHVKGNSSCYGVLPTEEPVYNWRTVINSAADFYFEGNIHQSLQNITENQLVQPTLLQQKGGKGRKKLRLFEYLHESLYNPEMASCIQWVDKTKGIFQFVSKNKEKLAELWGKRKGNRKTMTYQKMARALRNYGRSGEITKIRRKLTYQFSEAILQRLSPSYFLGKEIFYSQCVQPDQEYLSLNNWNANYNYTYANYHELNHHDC
# How it was run: as §1
# [5] = target: ELF4 (Homo sapiens, UniProt Q99607 1-663); conditions: protein: recombinant; tags: N-terminal GST; dsDNA, one strand shown
# How it was run: as §1
# [6] = target: T3, ELK4 (Homo sapiens, UniProt P28324-2 1-405); conditions: protein: recombinant; tags: N-terminal GST; dsDNA, one strand shown
# T3 sequence: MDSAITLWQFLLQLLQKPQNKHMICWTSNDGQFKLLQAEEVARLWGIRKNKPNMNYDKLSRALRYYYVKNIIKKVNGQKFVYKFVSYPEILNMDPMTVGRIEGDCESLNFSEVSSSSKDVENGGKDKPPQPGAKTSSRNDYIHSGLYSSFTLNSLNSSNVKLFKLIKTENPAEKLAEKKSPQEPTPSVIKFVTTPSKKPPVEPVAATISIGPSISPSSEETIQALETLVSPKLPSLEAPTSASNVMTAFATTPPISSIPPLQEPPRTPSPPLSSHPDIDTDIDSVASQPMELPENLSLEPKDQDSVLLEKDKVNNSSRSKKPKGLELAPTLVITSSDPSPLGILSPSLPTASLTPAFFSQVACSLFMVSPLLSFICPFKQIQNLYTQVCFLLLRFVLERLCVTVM
# How it was run: as §1
# [7] = target: T4, ETV2 (Homo sapiens, UniProt O00321 1-342); conditions: protein: recombinant; tags: N-terminal GST; dsDNA, one strand shown
# T4 sequence: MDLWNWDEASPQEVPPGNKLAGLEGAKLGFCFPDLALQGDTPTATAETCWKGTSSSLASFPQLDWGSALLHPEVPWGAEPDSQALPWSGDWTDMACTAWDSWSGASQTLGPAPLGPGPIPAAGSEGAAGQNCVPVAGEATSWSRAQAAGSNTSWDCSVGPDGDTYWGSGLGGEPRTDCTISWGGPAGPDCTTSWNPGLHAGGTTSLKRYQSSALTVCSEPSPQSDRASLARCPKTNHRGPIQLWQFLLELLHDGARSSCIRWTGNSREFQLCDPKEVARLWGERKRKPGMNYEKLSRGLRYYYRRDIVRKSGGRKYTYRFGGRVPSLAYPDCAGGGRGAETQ
# How it was run: as §1
# [8] = target: T5, ELF3 (Homo sapiens, UniProt P78545 1-371); conditions: protein: recombinant; tags: N-terminal GST; dsDNA, one strand shown
# T5 sequence: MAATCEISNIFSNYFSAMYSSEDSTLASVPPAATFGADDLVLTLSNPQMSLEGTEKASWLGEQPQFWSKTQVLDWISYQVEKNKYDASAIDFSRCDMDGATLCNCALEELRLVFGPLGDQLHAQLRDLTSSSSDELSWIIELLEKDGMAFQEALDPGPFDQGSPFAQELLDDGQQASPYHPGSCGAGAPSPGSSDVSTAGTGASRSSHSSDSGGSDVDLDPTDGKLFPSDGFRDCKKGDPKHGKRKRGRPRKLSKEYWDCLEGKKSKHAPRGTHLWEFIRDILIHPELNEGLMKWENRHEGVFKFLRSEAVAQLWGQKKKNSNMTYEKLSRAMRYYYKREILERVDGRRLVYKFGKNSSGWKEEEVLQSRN
# How it was run: as §1
# [9] = target: CRX (Homo sapiens, UniProt O43186 1-299); conditions: protein: recombinant; tags: N-terminal GST; dsDNA, one strand shown
# How it was run: as §1
# [10] = target: ETV1 (Homo sapiens, UniProt P50549 1-477); conditions: protein: recombinant; tags: N-terminal GST; dsDNA, one strand shown
# How it was run: as §1
# [11] = target: T6, ERF (Homo sapiens, UniProt P50548 1-548); conditions: protein: recombinant; tags: N-terminal GST; dsDNA, one strand shown
# T6 sequence: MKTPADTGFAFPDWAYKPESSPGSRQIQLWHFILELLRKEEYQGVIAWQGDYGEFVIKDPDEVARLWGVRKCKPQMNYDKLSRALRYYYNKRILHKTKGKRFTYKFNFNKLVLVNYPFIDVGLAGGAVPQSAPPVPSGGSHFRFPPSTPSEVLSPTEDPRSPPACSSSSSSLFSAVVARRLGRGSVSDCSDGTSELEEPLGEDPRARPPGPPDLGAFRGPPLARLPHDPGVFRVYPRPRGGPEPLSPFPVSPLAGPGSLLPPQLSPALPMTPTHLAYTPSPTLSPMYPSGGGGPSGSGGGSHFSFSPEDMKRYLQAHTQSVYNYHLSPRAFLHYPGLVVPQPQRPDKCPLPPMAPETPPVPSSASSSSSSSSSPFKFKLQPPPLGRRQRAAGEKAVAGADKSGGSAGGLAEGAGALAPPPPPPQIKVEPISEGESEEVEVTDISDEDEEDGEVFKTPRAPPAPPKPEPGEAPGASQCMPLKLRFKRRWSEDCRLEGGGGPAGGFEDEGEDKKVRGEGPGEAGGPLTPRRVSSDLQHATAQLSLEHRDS
# How it was run: as §1
# [12] = target: T7, ETS2 (Homo sapiens, UniProt P15036 1-469); conditions: protein: recombinant; tags: N-terminal GST; dsDNA, one strand shown
# T7 sequence: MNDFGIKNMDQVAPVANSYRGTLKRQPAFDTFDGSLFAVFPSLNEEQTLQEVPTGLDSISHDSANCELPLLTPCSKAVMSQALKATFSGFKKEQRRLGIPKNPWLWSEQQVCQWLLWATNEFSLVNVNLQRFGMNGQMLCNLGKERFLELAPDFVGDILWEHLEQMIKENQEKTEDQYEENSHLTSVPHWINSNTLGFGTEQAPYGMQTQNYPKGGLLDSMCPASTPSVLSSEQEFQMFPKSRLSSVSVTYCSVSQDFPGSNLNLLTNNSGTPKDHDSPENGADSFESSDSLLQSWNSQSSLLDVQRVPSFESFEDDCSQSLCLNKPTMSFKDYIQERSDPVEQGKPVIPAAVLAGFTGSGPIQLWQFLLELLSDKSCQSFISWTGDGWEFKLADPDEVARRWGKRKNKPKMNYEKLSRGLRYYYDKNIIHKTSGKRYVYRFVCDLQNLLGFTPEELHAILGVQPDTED
# How it was run: as §1
# [13] = target: T8, SPDEF (Homo sapiens, UniProt O95238 1-335); conditions: protein: recombinant; tags: N-terminal GST; dsDNA, one strand shown
# T8 sequence: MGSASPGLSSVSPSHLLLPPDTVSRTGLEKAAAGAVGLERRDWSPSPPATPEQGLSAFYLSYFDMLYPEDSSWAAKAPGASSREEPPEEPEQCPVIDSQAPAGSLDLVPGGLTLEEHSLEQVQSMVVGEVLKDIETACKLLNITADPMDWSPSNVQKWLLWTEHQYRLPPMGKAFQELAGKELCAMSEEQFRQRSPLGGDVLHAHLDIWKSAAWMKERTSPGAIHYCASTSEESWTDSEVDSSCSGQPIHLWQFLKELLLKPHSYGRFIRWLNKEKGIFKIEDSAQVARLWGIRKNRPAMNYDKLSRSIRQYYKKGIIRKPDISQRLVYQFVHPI
# How it was run: as §1
# [14] = target: T9, ETV7 (Homo sapiens, UniProt Q9Y603 1-341); conditions: protein: recombinant; tags: N-terminal GST; dsDNA, one strand shown
# T9 sequence: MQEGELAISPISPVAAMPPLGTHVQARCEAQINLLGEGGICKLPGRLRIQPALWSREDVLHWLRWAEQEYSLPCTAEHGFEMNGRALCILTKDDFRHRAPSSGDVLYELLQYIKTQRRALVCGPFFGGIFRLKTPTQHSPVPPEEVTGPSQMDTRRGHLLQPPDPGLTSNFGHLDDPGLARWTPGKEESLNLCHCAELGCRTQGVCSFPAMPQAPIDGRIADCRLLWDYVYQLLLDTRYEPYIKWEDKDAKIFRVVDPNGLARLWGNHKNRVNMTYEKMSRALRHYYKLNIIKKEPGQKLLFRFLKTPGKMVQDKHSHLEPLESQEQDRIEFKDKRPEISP
# How it was run: as §1
# [15] = target: T10, ELF5 (Homo sapiens, UniProt Q9UKW6-2 1-255); conditions: protein: recombinant; tags: N-terminal GST; dsDNA, one strand shown
# T10 sequence: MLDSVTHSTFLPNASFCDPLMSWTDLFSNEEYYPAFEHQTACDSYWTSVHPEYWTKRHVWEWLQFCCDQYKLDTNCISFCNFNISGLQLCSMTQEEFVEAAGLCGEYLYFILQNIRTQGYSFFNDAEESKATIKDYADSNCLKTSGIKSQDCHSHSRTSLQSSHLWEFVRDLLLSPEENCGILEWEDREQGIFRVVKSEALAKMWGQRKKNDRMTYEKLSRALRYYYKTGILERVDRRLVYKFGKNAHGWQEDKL
# How it was run: as §1
# [16] = target: T11, ETV3 (Homo sapiens, UniProt P41162-2 1-143); conditions: protein: recombinant; tags: N-terminal GST; dsDNA, one strand shown
# T11 sequence: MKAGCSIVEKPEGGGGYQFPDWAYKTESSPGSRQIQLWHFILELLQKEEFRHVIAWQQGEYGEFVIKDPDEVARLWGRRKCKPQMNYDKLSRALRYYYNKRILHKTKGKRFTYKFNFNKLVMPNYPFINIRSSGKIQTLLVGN
# How it was run: as §1
# [17] = target: ETV6 (Homo sapiens, UniProt P41212 1-452); conditions: protein: recombinant; tags: N-terminal GST; dsDNA, one strand shown
# How it was run: as §1
# ETV6, sequence (P41212 whole entry): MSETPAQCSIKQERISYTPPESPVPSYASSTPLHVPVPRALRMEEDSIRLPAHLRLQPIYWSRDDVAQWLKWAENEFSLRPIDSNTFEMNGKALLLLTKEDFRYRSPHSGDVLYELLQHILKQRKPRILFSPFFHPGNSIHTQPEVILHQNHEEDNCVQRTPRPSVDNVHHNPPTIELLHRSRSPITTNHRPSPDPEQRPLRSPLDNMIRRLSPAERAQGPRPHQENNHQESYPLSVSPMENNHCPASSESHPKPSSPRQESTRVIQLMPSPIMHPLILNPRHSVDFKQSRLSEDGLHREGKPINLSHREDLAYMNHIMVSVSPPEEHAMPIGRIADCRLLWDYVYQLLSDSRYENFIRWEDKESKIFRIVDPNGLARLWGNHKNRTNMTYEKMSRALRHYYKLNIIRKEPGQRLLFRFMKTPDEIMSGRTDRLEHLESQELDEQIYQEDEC
# HSF1, sequence (Q00613 whole entry): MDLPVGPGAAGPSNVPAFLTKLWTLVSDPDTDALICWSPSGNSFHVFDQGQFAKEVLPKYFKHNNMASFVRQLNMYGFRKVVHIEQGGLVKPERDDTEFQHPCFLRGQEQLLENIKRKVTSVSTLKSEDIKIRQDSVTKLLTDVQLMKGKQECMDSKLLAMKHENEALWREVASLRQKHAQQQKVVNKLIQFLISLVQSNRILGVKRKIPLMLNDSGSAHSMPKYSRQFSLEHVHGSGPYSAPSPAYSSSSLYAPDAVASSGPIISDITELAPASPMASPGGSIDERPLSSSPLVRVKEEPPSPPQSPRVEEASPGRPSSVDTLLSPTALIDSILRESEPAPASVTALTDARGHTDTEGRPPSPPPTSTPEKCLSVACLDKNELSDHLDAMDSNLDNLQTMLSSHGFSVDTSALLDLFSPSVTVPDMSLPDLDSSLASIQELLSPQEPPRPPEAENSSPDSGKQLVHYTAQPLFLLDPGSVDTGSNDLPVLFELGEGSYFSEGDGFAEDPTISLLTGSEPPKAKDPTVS
# ETV5, sequence (P41161 whole entry): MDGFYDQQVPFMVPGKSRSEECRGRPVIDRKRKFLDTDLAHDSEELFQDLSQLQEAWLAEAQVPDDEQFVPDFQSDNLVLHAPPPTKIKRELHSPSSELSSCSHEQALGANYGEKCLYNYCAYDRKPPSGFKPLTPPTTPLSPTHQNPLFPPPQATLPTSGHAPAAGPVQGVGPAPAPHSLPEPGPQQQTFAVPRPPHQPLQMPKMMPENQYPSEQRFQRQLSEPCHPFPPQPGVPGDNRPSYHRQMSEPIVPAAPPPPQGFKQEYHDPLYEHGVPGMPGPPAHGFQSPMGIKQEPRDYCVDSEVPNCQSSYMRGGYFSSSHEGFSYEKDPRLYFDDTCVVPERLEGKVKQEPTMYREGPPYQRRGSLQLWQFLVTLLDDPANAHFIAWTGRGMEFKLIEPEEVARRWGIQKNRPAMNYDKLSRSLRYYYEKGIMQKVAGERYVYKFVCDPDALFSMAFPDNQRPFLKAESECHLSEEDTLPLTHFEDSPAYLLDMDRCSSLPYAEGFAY
# CRX, sequence (O43186 whole entry): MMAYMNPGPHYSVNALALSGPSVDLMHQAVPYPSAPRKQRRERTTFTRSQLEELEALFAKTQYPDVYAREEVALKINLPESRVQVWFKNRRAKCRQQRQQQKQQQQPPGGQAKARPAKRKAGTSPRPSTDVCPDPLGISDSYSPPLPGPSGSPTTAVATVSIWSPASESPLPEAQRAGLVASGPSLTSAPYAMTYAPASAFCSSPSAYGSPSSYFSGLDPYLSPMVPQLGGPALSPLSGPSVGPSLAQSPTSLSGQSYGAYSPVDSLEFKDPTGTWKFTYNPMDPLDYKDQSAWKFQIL
# ELF4, sequence (Q99607 whole entry): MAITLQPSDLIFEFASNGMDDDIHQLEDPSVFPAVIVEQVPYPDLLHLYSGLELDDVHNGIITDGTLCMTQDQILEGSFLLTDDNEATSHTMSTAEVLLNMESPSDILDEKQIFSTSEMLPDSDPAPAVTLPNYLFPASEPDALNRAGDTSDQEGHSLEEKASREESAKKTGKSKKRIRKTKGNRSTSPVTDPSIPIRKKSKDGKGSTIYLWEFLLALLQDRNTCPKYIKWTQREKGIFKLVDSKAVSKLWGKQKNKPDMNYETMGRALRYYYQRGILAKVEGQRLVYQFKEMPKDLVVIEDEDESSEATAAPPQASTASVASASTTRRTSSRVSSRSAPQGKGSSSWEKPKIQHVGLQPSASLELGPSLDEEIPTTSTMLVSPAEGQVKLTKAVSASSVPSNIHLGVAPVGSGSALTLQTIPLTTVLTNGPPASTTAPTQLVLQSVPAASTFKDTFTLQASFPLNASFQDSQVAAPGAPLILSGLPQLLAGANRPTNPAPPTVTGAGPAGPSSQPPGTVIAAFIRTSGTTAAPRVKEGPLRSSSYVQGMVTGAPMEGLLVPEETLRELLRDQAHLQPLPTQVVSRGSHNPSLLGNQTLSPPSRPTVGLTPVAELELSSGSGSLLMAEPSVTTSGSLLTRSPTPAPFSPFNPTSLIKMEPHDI
# ETV1, sequence (P50549 whole entry): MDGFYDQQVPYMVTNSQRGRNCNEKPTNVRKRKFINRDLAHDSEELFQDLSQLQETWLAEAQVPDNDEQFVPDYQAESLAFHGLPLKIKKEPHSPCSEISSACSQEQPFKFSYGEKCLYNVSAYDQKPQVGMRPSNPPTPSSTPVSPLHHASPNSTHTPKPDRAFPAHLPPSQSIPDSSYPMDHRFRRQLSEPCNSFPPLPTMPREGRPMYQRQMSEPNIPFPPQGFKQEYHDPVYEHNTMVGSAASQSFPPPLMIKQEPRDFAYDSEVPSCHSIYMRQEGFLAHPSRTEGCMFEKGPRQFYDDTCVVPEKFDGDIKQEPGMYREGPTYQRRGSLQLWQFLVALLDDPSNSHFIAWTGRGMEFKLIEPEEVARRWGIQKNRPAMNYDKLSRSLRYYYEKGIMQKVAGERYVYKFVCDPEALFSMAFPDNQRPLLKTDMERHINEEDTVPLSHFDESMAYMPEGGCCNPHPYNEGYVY
sequence,measurement,setting,value
GGAATT,binding signal,[1],"1.17 fold enrichment (6-mer frequency, TF over GST control)"
same,binding signal,[2],"1.21 fold enrichment (6-mer frequency, TF over GST control)"
same,binding signal,[3],"1.45 fold enrichment (6-mer frequency, TF over GST control)"
same,binding signal,[4],"1.11 fold enrichment (6-mer frequency, TF over GST control)"
same,binding signal,[5],"1.07 fold enrichment (6-mer frequency, TF over GST control)"
same,binding signal,[6],"1.1 fold enrichment (6-mer frequency, TF over GST control)"
same,binding signal,[7],"1.13 fold enrichment (6-mer frequency, TF over GST control)"
same,binding signal,[8],"1.12 fold enrichment (6-mer frequency, TF over GST control)"
same,binding signal,[9],"1.46 fold enrichment (6-mer frequency, TF over GST control)"
same,binding signal,[10],"1.18 fold enrichment (6-mer frequency, TF over GST control)"
same,binding signal,[11],"1.08 fold enrichment (6-mer frequency, TF over GST control)"
same,binding signal,[12],"1.21 fold enrichment (6-mer frequency, TF over GST control)"
same,binding signal,[13],"1.16 fold enrichment (6-mer frequency, TF over GST control)"
same,binding signal,[14],"1.15 fold enrichment (6-mer frequency, TF over GST control)"
same,binding signal,[15],"1.28 fold enrichment (6-mer frequency, TF over GST control)"
same,binding signal,[16],"1.2 fold enrichment (6-mer frequency, TF over GST control)"
same,binding signal,[17],"1.14 fold enrichment (6-mer frequency, TF over GST control)"
